# Bioassay records as filed in PubChem BioAssay.
# An excerpt weighted towards active compounds, which were near 1% of everything screened.
# TSHR antag – human thyrotropin receptor antagonism | TSHR-expressing cells, TSH-stimulated cAMP HTRF, 2 h; hits give low values | 330,000 compounds, 0.2% hits | AID 504810 | activity change, negative = inhibition, % at 11.5 µM;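 active = activity change below a set negative limit, meaning inhibition stronger than a set level, cut at about -70% in these data; inconclusive = activity change between two set negative limits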
#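 Freshly harvested TSHR cells receive pin-tooled compound, then EC80 TSH at 4nM final. After 2 hours at 37 deg C, antibody in lysis buffer and cAMP-d2 are added; 30 minutes at ambient temperature precede the HTRF read.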
# TRb SRC2 PPI – inhibitors of human thyroid hormone receptor beta-SRC2 interaction | P10828 | TRbeta-SRC2 peptide binding, fluorescence polarization; receptor liganded with 1 µM T3 | Potency, µM (doses to about 106 µM), actives largely listed as inhibitors | 280,000 compounds, 0.065% hits; note: nearly all actives have a fitted effect of over 50% in size
# Target sequence (P10828 whole entry, looked up): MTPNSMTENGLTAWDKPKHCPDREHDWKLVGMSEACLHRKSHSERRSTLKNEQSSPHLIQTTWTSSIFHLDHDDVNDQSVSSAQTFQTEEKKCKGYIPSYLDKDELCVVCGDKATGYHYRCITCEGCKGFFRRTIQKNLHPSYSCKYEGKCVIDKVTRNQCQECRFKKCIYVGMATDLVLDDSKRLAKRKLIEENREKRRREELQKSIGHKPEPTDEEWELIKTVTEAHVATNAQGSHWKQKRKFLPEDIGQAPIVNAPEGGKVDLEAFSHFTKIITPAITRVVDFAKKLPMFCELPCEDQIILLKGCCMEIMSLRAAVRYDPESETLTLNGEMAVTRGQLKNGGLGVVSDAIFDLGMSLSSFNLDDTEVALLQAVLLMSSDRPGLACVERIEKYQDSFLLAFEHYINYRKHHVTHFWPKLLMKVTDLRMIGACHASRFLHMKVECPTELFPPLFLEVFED
#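 Polarization signal, normalized between peptide-alone and full complex controls, measured compound effects on T3-liganded human TRb LBD (0.6 uM) binding 20 nM Texas Red SRC2 peptide after 5 hr.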
# TCR act – activators of T cell receptors; primary human leukocytes, anti-CD3, IL-2 HTRF, 48 h; Potency, µM (highest dose often 9.22 µM), most hits filed as activators; 330,000 tested, under 10 active; AID 504894
#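 HTRF read-out of IL-2 secretion: europium cryptate donor excited at 320nm, d2 acceptor emission at 665nm. Cells were primary human leukocytes incubated 48 hr with compounds and a-CD3 beads, supplying TCR signal only.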
# FBPA coupling cs – counter-screen for Giardia aldolase inhibitors: coupling enzyme system; coupling enzyme system counterscreen, AmpLite Red fluorescence; activity change, negative = inhibition, % at 58.2 µM, hits read low; 290,000 compounds, 0.67% hits; in the data active = activity change below about -30%
#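 Compounds tested against the coupling enzymes alone at 57.5 uM final; readout was AmpLite Red fluorescence (525/598 nm) after 20 min at RT.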
# TexasRed fluor – alters Texas Red total fluorescence, flagging assay interference | 280,000 compounds, 0.29% hits | AID 1479 | TRb/SRC2 Texas Red total fluorescence interference | Potency, µM (highest dose often 106 µM); active = well fitted curve in either direction with a large enough effect; inconclusive = small, poorly fitted or top-dose-only effect
#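 Flags fluorescent or light-absorbing compounds by total fluorescence, S + 2P, at 555 nm excitation and 632 nm emission. Mixture: 20 nM Texas Red SRC2 peptide, 0.6 uM human TRb LBD, 1 uM T3, 5% DMSO; compound exposure 5 h at ambient temperature.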
# NPSR antag – blocks cAMP signaling of the human neuropeptide S receptor; CHO-NPSR cells, cAMP TR-FRET, antagonist mode; Potency, µM (top dose mostly 38.3 µM), hits mostly inhibitors; 220,000 compounds, 1% hits; AID 1461; note: nearly all actives have a fitted effect of over 50% in size
# Numbers stand for hits; 0 = inactive; ? = inconclusive; - = not tested or not shown; [ ] = another dose, or the depositor's remark. Unless noted, calls come from the whole dose curve; as a rule, active = well fitted curve in the direction sought with a large enough effect; inconclusive = small, poorly fitted or top-dose-only effect, or another doubt; inactive = no such curve, though single readings can be large; an effect the other way counts as inactive or inconclusive.
SMILES,TSHR antag,TRb SRC2 PPI,TCR act,FBPA coupling cs,TexasRed fluor,NPSR antag
Oc1ccc(/C=N/N2CCOCC2)c(O)c1O,0,0,0,-47.9,0,0
CN1C[C@@H]2C(c3ccc(Cl)nc3)C3(c4ccccc4)CC2(C3)[C@H]1c1ccccc1 (some centres not stated),0,0,0,0,0,4µM
COc1ccc(OC)c(OC)c1,-,0,-,-,0,-
O=S(=O)(O)c1ccc(N=Nc2cc(S(=O)(=O)O)c3ccccc3c2O)c2ccccc12,-,?,-,-,100µM[fluorescent],-
Cc1oc(C)c2c(=O)ccc3c(c12)OC(N)=C(C#N)C3c1ccccc1 (configuration not stated),0,0,0,0,0,0
O=C(NC1CCCCC1)C(c1ccc2ncccc2c1)N(Cc1ccc(F)cc1)C(=O)c1ccc2c(c1)OCCO2 (configuration not stated),0,0,0,0,0,13µM
CCc1ccc(N2CCn3c2nc2c3c(=O)n(CCc3ccccc3)c(=O)n2C)cc1,-,0,-,-,?,-
C=CCN(CC=C)C(=S)Nc1ccc2nsnc2c1,0,0,0,-54,0,0
COC(=O)CCS(=O)(=O)c1nc(-c2ccccc2)cc(C(F)(F)F)n1,0,0,0,0,0,10µM
CCS(=O)(=O)N1CCc2cc(C(=O)Nc3cccc(NC(C)=O)c3)ccc21,-,0,-,-,0,-
Cc1nn2c(=O)cc(COC(=O)c3ccccc3NC(=O)C(C)C)nc2s1,-,0,-,-,0,-
Cc1cc(N2C(=O)C(O)=C(C(=O)c3ccc(C)o3)C2c2cccs2)no1 (configuration not stated),0,0,0,0,0,7.9µM
Cc1ccc(C2CC(=O)N3CN(c4ccc(Br)cc4)CSC3=C2C#N)o1 (configuration not stated),0,0,0,-38,0,0
CC(C)c1ccc(N2C(=O)/C(=C/N(C)C)SC2=S)cc1,0,?,0,0,28.2µM[fluorescent],0
CC(=O)c1ccc(-c2cccc(C3C4C=CCCC4(C)C(=O)N3Cc3ccccc3)c2)cc1 (configuration not stated),-,0,-,0,0,-
Cc1ccc(C)c2[nH]c(=O)c(CN(Cc3nnnn3C3CCCCC3)CC3CCCO3)cc12 (configuration not stated),0,0,-,-36.6,0,?
CC/C(=C/c1sc2ccc(C)cc2[n+]1CCCS(=O)(=O)[O-])SC,0,?,0,0,45µM[fluorescent],0
COc1ccc(OC)c2[nH]c(=O)c(CCNS(=O)(=O)c3ccc(Cl)cc3)cc12,0,0,0,-33,0,0
COc1ccc2c(c1)c1c(c(=O)n(-c3ccc(C)cc3)c(=O)n1CC(=O)N1CCCC1)n2C,-,0,-,-,0,-
CN(C)c1ccc(N/C=C/C(=O)c2ccco2)cc1,0,0,0,-35,0,?
Cc1sc(NC(=O)c2ccco2)c(C(c2cccnc2)N2CCC(C)CC2)c1C (configuration not stated),0,0,0,0,0,13µM
COc1ccc(NC(=O)N2CCc3nc(-c4ccc(OC)cc4C)c4c(c3C2)CO[C@@H](c2ccccc2)C4)cc1,-,0[11.2 µM],-,0,0[11.2 µM],-
Cc1cccn2c(=O)c(C(=O)NCCCN3CCCCC3C)c(O)nc12 (configuration not stated),0,0,0,0,18µM[quencher],-
COc1cc(/C=C/C(=O)c2ccc(Cl)s2)cc(OC)c1O,0,0,0,0,0,10µM
CC1COCc2cc3c(cc21)C(C)(C)C(C)C3(C)C (configuration not stated),-,0,-,-,0,-
SMILES,TSHR antag,TRb SRC2 PPI,TCR act,FBPA coupling cs,TexasRed fluor,NPSR antag
COC(=O)C1CCCN1S(=O)(=O)c1ccc([N+](=O)[O-])cc1 (configuration not stated),0,-,0,0,-,-
COc1cc(C(C#N)N2CCCCC2)ccc1O (configuration not stated),0,0,0,0,0,0
CCOc1ccccc1N(CC)C(=O)c1cc2c(=O)[nH]c3ccc(C)cc3c2s1,-,0,-,-,0,-
COc1ccccc1CNC(=O)c1ccc2c(c1)sc1nc(-c3ccc(F)cc3)cn12,-,0,-,-,0,-
COC(=O)CSc1nc(N)c(C#N)c(-c2ccco2)c1C#N,0,0,0,0,0,?
CN(c1ccc(OCC(=O)OCC(=O)Nc2ccccc2)cc1)S(=O)(=O)c1cccs1,0,0,0,0,5µM[quencher],0
O=C(N/N=C/c1ccc([N+](=O)[O-])o1)c1ccncc1,0,0,0,0,0,0
CCOC(=O)c1sc(=NC(=O)c2ccc(S(=O)(=O)N(C)c3ccccc3)cc2)n(C)c1C,0,0,0,0,0,3.2µM
Cc1nc2ccc(NS(=O)(=O)c3ccccc3Cl)cc2s1,0,-,-,-,-,-
